Source: PubChem (several laboratories)
Compounds with a hit are over-represented: about 3.6% of the library has one in this group of screens.
MITF act – activators of MITF-driven TRPM1 promoter reporter, primary screen, cell-based, SK-MEL-5, luciferase, single point | SK-MEL-5 TRPM1-promoter luciferase, 24 h; % of positive control, neutral wells = 0 | activation, % at 12.5 µM | 300,000 compounds, 0.75% hits | AID 588334, 2011;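 active = mean activation of at least 80% with every replicate also reaching 80%; inconclusive = mean reaches 80% but some replicate falls short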;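 also: 0% = neutral control wells and 100% = parthenolide positive control wells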
esBAF inh – Bmi1 luciferase reporter increase in mESCs, primary screen, esBAF inhibitor project, mouse ES cells, Bmi1 luciferase knock-in, single point. 24 h; 100% = twice the neutral-well signal. reporter increase, % at 12.5 µM. 350,000 compounds, 2% hits. AID 602393, 2012; in the data active = activation above about 40%; inconclusive = no clear call, values can overlap the other calls;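 also: 0% = median of the plate's neutral control wells and 100% = double that signal; a rise in the Bmi1 reporter signal indicates esBAF inhibition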
A3A deaminase – APOBEC3A ssDNA deaminase inhibitors, primary screen, selectivity assay for APOBEC3G inhibitor project, biochemical, FAM/TAMRA oligo cleavage fluorescence; DNA dC->dU-editing enzyme APOBEC-3A (Homo sapiens), P31941; recombinant A3A, FAM/TAMRA ssDNA deamination fluorescence; inhibition, % at 20 µM; 330,000 compounds, 0.41% hits;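 active = at least 40% inhibition at 20 µM here, with at most 30% in a related deaminase screen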;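 also: plate controls were A3A with DMSO for no effect and wells lacking A3A enzyme for full effect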
Target sequence (P31941 whole entry, looked up): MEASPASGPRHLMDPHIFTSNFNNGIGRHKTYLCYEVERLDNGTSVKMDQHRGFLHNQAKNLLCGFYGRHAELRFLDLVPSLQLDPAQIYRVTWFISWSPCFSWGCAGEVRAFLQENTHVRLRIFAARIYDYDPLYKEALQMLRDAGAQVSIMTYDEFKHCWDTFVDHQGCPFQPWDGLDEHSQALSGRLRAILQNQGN
PHOSPHO1 inh – PubChem AID 1565; Phosphoethanolamine/phosphocholine phosphatase (Homo sapiens), Q8TCT1; recombinant PHOSPHO1, absorbance phosphatase assay; inhibition, % at 13.3 µM; 290,000 compounds, 1.1% hits; in the data active = inhibition above about 60%
Wnt act – Wnt/beta-catenin pathway activators, primary screen, cell-based, plate reader, single point | Wnt/beta-catenin reporter cell assay, activator | activation, % at 9.35 µM | 300,000 compounds, 1.2% hits; in the data active = activation above about 30%, passing the limit was not always enough; inconclusive = no clear call, values can overlap the other calls;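 also: 0% = neutral control wells and 100% = positive control wells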
APOBEC3G inh – APOBEC3G DNA deaminase inhibitors, primary screen, biochemical, fluorescence, single-stranded DNA substrate, uHTS. recombinant A3G, ssDNA deamination FAM/TAMRA fluorescence. 330,000 compounds, 0.28% hits. inhibition, % at 20 µM. DNA dC->dU-editing enzyme APOBEC-3G (Homo sapiens), Q9HC16;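 active = inhibition of at least 40% at 20 µM, with no more than 30% in the related APOBEC3A deaminase screen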;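 also: plate controls were DMSO wells with A3G for no effect and wells lacking A3G enzyme for full effect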
Target sequence (Q9HC16 whole entry, looked up): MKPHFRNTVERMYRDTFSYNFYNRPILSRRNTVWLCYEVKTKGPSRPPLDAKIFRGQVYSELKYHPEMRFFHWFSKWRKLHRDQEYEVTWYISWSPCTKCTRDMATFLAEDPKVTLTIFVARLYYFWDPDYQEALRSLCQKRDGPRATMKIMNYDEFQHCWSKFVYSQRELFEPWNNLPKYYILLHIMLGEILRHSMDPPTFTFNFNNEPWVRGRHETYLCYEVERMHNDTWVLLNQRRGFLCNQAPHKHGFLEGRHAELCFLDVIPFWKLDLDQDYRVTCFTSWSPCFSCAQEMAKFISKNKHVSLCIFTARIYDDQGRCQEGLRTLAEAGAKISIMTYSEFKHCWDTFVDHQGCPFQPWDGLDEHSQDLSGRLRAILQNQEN
Starred values were filed as active, the others as inactive; ? = inconclusive; . = not tested or not shown.

SMILES	MITF act	esBAF inh	A3A deaminase	PHOSPHO1 inh	Wnt act	APOBEC3G inh
C[C@H]1CN([C@@H](C)CO)C(=O)c2cccc(NS(=O)(=O)c3ccc(F)cc3)c2O[C@H]1CN(C)CC1CCCCC1	.	5	.	.	.	.
CN1CCN(C(=O)c2ccc3c(=O)n(Cc4ccco4)c(=S)[nH]c3c2)CC1	16	.	-3	69*	-1	-2
CC(/C=N/NC(=O)Cc1cccs1)=C\c1ccccc1	124*	.	0	3	.	-5
Cc1ccc(S(=O)(=O)N[C@H]2C=C[C@H](CC(=O)NCCc3ccncc3)O[C@@H]2CO)cc1	.	-3	.	.	.	.
CCN1C(=NCc2cc(OC)c(OC)c(OC)c2)N[C@@H](c2cccc(C(F)(F)F)c2)C(C(=O)OC)=C1C	-2	1	5	.	-4	-3
CO[C@H]1CN(C)C(=O)c2ccc(NS(=O)(=O)c3cn(C)cn3)cc2OC[C@H](C)N(CC2CC2)C[C@H]1C	.	-1	.	.	.	.
O=C(c1ccc(Cl)cc1)N1CCn2c1nc1ccccc12	62	49*	5	48	2	-6
COc1ccc(-n2ncc3c2CC(C)(C)CC3NC(=O)CCn2cncn2)cc1 (stereo unspecified)	1	0	7	90*	0	-3
C[C@@H]1CN([C@H](C)CO)C(=O)c2cc(/C=C/c3ccccc3)cnc2O[C@H]1CN(C)C	.	7	.	.	.	.
COC(=O)c1ccc(NC(=O)C2CC3CCC2C3)cc1 (stereo unspecified)	98*	47*	-4	.	-2	-4
CCC(=O)NC(=S)Nc1ccc(NC(=O)c2ccc(OC)cc2)cc1	-13	.	0	6	-1	-8
Cc1cc(N(CCO)CCO)ccc1N=Nc1cc(F)ccc1F	69	59*	10	8	-2	6
CC(=O)Oc1cc(O)c2c(=O)c(OC(C)=O)c(-c3ccc(OC(C)=O)c(OC(C)=O)c3)oc2c1	16	43*	0	.	.	-8
COc1ccc(CN2C[C@H](O)COC[C@H]3O[C@H](CC(=O)NCCN4CCCC4)CC[C@@H]32)cc1	.	3	.	.	.	.
Cc1ccc(C(=O)Nc2sc3c(c2C#N)CCCCC3)cc1C	119*	.	1	22	.	0
CCOc1cc(/C=C2\SC(N)=NC2=O)ccc1O	.	2	0	-6	0	-9
CN(C)c1ccc(/C=C/c2cc[n+](C)cc2)cc1	12	.	39	102*	.	11
CCOC(=O)c1sc(N)c(C#N)c1CSc1nnc(C2CCCCC2)n1N	.	11	-1	88*	2	1
CC(C)CC#Cc1cnc2c(c1)C(=O)N([C@@H](C)CO)C[C@@H](C)[C@H](CN(C)C(=O)c1ccccc1F)O2	.	3	.	.	.	.
CNc1nc(-c2ccc([N+](=O)[O-])cc2)cs1	90*	45*	1	27	19	6
Cc1cccc(-c2noc(-c3ccc(Cl)cc3[N+](=O)[O-])n2)c1	71	.	3	-4	43*	2
S=C(NNc1ccnc2cc(Cl)ccc12)Nc1ccc(Cl)cc1Cl	-65	49*	-3	-15	0	3
O=C(CCN1C(=O)c2cccc3cccc(c23)C1=O)N1CCOCC1	83*	53*	1	-8	26	-3
COCCNC(=O)C[C@H]1C[C@@H]2c3cc(NC(=O)Nc4ccccc4)ccc3O[C@@H]2[C@@H](CO)O1	.	-1	.	.	.	.
Cc1ccccc1S(=O)(=O)N[C@@H]1CC[C@H](CCn2cc(-c3ccccc3)nn2)O[C@H]1CO	.	5	.	.	.	.
SMILES	MITF act	esBAF inh	A3A deaminase	PHOSPHO1 inh	Wnt act	APOBEC3G inh
CC(NC(=O)NC(=O)c1cccc([N+](=O)[O-])c1)C1CC1 (stereo unspecified)	7	7	3	75*	-2	-1
CC(=O)c1ccc(NC(=O)CN2C(=O)/C(=C/C=C/c3ccccc3)SC2=S)cc1	6	.	-1	3	1	-2
Cc1cccc2c(Cl)cc(=O)[nH]c12	.	.	-1	-4	0	-4
Cc1ccc(NC(=O)C(=O)NNC(=O)c2cccs2)cc1	7	.	-2	20	2	-1
COc1ccc(CCC(=O)Nc2nc3ccccc3[nH]2)cc1	40	46*	-2	14	.	-3
O=C(CSc1nnc2ccccn12)N1CCc2ccccc21	47	53*	4	20	34*	-2
CC(C)(C)c1cnnn1-c1ccc(NC(=O)c2ccc3c(c2)OCO3)cc1	32	44*	6	0	.	-1
COc1ccc(NC(=O)Nc2ccc3c(c2)C(=O)N([C@H](C)CO)C[C@@H](C)[C@H](CN(C)Cc2ccc4c(c2)OCO4)OCCCC[C@@H](C)O3)cc1	.	-8	.	.	.	.
C[C@H](CO)N1C[C@H](C)[C@@H](CN(C)C(=O)c2ccncc2)OCCCC[C@H](C)Oc2ccc(NS(=O)(=O)c3cccs3)cc2C1=O	.	2	.	.	.	.
CCNC(=O)C[C@@H]1CC[C@H]2[C@@H](COC[C@@H](O)CN2C(=O)CC)O1	.	4	.	.	.	.
O=c1[nH]cnc2nc(-c3ccccc3)c(-c3ccccc3)nc12	-14	-9	1	-6	-3	-1
CN(C)c1ccc(/C=N/NC(=O)c2ccco2)cc1	44	-5	-1	9	42*	-1
COc1ccc2nc3sc(C(=O)NCCN4CCc5ccccc5C4)cc3cc2c1	-6	89*	6	-15	4	0
CN1CCCN=C1/C=C/c1cccs1	-8	-5	-1	-4	-1	-9
[O-]/[N+](=C\c1ccco1)c1ccc(Cl)cc1	58	88*	-2	7	26	-3
C[C@@H]1CN([C@@H](C)CO)C(=O)c2cccc(NC(=O)Nc3ccc(F)cc3)c2O[C@@H]1CN(C)Cc1ccc(-c2ccccc2)cc1	.	-3	.	.	.	.
CC(Sc1nnc(COc2ccc3ccccc3c2)n1C)C(=O)O (stereo unspecified)	.	-5	-3	76*	.	-3
COCCNc1oc(/C=C/c2ccccc2)nc1C#N	103*	.	7	42	46*	2
COc1c(OC(C)=O)ccc(/C=C/c2ccc3ccccc3n2)c1[N+](=O)[O-]	113*	31	2	-10	26	-1
CC(C)C#Cc1ccc2c(c1)O[C@H](CN(C)C(=O)C1CCCCC1)[C@H](C)CN([C@H](C)CO)S2(=O)=O	.	2	.	.	.	.
Cc1nc2ccc(NC(=O)Cc3c(F)cccc3Cl)cc2s1	108*	.	3	30	39*	4
CC(C)(C)OC(=O)N1CCN(C(=O)c2nc[nH]c2C(=O)N2CCN(C(=O)OC(C)(C)C)CC2)CC1	0	5	0	.	-1	-10
CCn1cnc2cc(NCc3ccc(Br)cc3)ccc21	.	.	-2	33	36*	-8
Cc1ccccc1-c1cnc2c(c1)C(=O)N([C@H](C)CO)C[C@@H](C)[C@@H](CN(C)C(=O)c1cccnc1)O2	.	-3	.	.	.	.
